High-throughput results (PubChem BioAssay)
RAD52 anneal inh = RAD52 (human) annealing inhibition; recombinant RAD52 DNA annealing, FRET fluorescence; inhibition, % at 18.7 µM; 360,000 compounds, 0.46% hits; AID 651710;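 active = every replicate showing at least 50% inhibition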
MIN6 prolif = inducers of beta-cell replication in MIN6 cells. MIN6 cells proliferation, ATPlite luminescence, 48 h; cells starved in 0.2% serum; 100% = growth in 10% serum. proliferation, % at 10 µM. 330,000 compounds, 0.29% hits;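 active = compounds whose signal lies at least 3.5 SD above the mean of all wells on their plate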;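 note: 0% = DMSO-treated cells in low-serum medium and 100% = 10% serum control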
PREPL inhibitor = human PREPL enzyme inhibition; Q4J6C6; recombinant PREPL, fluorescence polarization activity-based probe; inhibition, % at 5.96 µM; 320,000 compounds, 0.68% hits; AID 2751; in the data active = inhibition above about 43%;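 note: 0% = enzyme with DMSO and 100% = wells lacking enzyme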
UBC13 polyUb = human UBC13 polyubiquitination inhibition; P61088; UBC13 polyubiquitin chain formation, TR-FRET; inhibition, % at 20 µM; 330,000 compounds, 0.47% hits; in the data active = inhibition above about 45%, passing the limit was not always enough
RAD54 inh = blocks human RAD54 Holliday junction branch migration. inhibition, % at 10.4 µM. 360,000 compounds, 0.14% hits. AID 602329. FAM/BHQ fluorescence. Q92698;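 active = mean normalized replicate activity at least 40 and at least half of replicates scoring 40 or more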;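 note: 0% = median of neutral control wells and 100% = median of positive control wells; inhibitors cause a drop in the FAM fluorescence signal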
Target sequence (Q92698 whole entry, looked up): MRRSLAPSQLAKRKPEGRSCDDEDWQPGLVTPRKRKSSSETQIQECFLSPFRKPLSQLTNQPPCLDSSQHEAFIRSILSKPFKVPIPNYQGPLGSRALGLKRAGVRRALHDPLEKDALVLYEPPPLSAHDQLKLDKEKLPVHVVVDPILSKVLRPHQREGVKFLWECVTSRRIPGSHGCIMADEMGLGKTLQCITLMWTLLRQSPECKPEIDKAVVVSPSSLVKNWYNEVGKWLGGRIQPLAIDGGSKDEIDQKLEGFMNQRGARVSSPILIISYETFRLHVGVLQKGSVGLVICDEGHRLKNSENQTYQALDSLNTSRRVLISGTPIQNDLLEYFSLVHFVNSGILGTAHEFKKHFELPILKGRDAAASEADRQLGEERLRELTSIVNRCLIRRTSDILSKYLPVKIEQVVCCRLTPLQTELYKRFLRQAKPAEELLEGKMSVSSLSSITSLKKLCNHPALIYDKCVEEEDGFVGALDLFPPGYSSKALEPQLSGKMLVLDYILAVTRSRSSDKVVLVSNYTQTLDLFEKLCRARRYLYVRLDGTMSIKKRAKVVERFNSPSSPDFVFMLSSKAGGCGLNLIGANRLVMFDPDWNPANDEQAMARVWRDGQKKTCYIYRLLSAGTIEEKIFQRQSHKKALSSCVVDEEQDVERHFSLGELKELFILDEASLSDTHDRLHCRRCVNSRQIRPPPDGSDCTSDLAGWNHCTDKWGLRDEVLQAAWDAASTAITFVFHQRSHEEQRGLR
DNA FID counter = fluorescent intercalator displacement, NS3 helicase counter-screen. AID 1845. 290,000 compounds, 0.17% hits. DNA fluorescent intercalator displacement, fluorescence. inhibition, % at 7.9 µM; in the data active = inhibition above about 37%;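 note: 0% = vehicle and 100% = reference compound; higher means more ethidium bromide displaced from hairpin DNA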
The depositor's hits bear a star; . = no result given; ! = not active in a repeat. A selection: hits, their analogues and other compounds. The true share with any hit is near 1.3%.

SMILES | RAD52 anneal inh | MIN6 prolif | PREPL inhibitor | UBC13 polyUb | RAD54 inh | DNA FID counter
CCOC(=O)CSc1nc2ccc(N3CCOCC3)cc2c(=O)n1Cc1ccc2c(c1)OCO2 | . | -5 | 52* | -8 | . | -13
Cc1ccccc1S(=O)(=O)N1CCCCN2[C@H](C1)[C@@H](c1ccc(C#CCN(C)C)cc1)[C@@H]2CO | 60* | . | . | . | -5 | .
CN(C)CC(=O)N1CCCCN2[C@H](C1)[C@@H](c1ccc(/C=C/c3ccccc3)cc1)[C@@H]2CO | 58* | . | . | . | 25 | .
O=C(NC[C@H]1CC[C@H]2[C@H](CN2S(=O)(=O)c2ccccc2)O1)NC1CCCCC1 | 12 | . | . | . | . | .
COc1cc2c(cc1NC(=S)Nc1cccc(C)c1)oc1ccccc12 | . | -6 | 44* | -2 | . | 4
CCCN1CCc2c(sc(NC(=O)c3ccc(S(=O)(=O)N(C)c4ccccc4)cc3)c2C(=O)NC)C1 | -360 | -6 | 31 | 8 | -14 | 44*
CC(=O)N(C)C[C@H]1OCc2ccccc2-c2c(n(C)c3ccccc23)C(=O)N([C@@H](C)CO)C[C@H]1C | 12 | . | . | . | -2 | .
CC(=O)N1CCN(c2ccc(NCc3cccs3)cc2)CC1 | . | -1 | 27 | -1 | 2 | -10
COc1ccc(-c2csc(N(CCCN(C)C)C(=O)c3ccc(OC)c(OC)c3)n2)cc1 | -10 | . | . | . | 5 | .
COc1ccc(-c2ccc(C3[C@H]4CNC[C@@H]3N4S(=O)(=O)c3cccc(OC)c3)cc2)cc1 (stereo not given in full) | 24 | . | . | . | . | .
C[C@H](CO)N1C[C@H](C)[C@@H](CN(C)Cc2ccc(C(F)(F)F)cc2)Oc2c(NS(=O)(=O)c3ccc(F)cc3)cccc2C1=O | -13 | . | . | . | -12 | .
CCOC(=O)c1c(C)n(CCNC(C)=O)c2ccc(O)cc12 | . | -1 | -1 | 9 | -2 | -10
N#C[C@@H]1[C@@H](c2ccc(-c3cncnc3)cc2)[C@H](CO)N1C(=O)C1CCC1 | -48 | . | . | . | -7 | .
O=C(N=Nc1c(O)n(Cc2ccccc2)c2ccccc12)c1ccc(O)cc1 | . | -5 | 9 | -8 | 0 | -1
COc1cc2c(cc1OC)-c1cc(Nc3ccccc3C)nc(=O)n1CC2 | 6 | 7 | -9 | 3 | -14 | -28
C[C@@H]1CN([C@H](C)CO)C(=O)c2cccc(NC(=O)Nc3ccc4c(c3)OCO4)c2O[C@@H]1CN(C)S(=O)(=O)c1ccc(Cl)cc1 | 19 | . | . | . | 5 | .
Cc1noc(C)c1S(=O)(=O)Nc1ccc2c(c1)C(=O)N([C@H](C)CO)C[C@@H](C)[C@@H](CN(C)S(=O)(=O)c1ccc(F)cc1)OCCCC[C@H](C)O2 | 60* | . | . | . | 1 | .
COc1ccc(NC(=O)N2CCCCN3[C@@H](CO)[C@H](c4ccc(-c5ccccc5F)cc4)[C@@H]3C2)cc1 | 60* | . | . | . | 4 | .
C=CCOC(=O)/C=C/C(=O)NC(N)=O | 6 | 11* | -4 | 1 | -6 | -1
COc1ccc(NC(=O)N2CCCCN3[C@H](C2)[C@@H](c2ccc(C#Cc4ccccc4)cc2)[C@@H]3CO)cc1 | 82* | . | . | . | 7 | .
CCOC(=O)NC(O)C(=O)c1cccs1 (stereo not given) | . | 5.0* | -2 | 5 | -3 | 1
CCOc1ccccc1CN1CCC(CO)(CCOc2ccccc2)CC1 | -8 | -3 | -13 | 10 | . | 42*
C[C@H]1CN([C@@H](C)CO)C(=O)c2cc(N(C)C)ccc2O[C@H]1CN(C)C(=O)NC1CCCCC1 | -10 | . | . | . | 6 | .
O=C(C[C@H]1CC[C@H]2[C@@H](COC[C@H](O)CN2S(=O)(=O)c2ccccc2)O1)NCC1CCCCC1 | 83* | . | . | . | -1 | .
COc1ccc2c3c([nH]c2c1)[C@@H](CO)N(C(C)=O)CC31CCN(C(=O)Nc2ccccc2F)CC1 | 11 | . | . | . | . | .
SMILES | RAD52 anneal inh | MIN6 prolif | PREPL inhibitor | UBC13 polyUb | RAD54 inh | DNA FID counter
CCOc1cc2nc3c4ccccc4n(C)c3nc2cc1OCC | -11 | -2 | 6 | -30 | . | -5
O=C(Nc1ccc2c(c1)OCO2)N[C@H]1CC[C@@H](CC(=O)N2CCN(c3ccccc3)CC2)O[C@H]1CO | -15 | . | . | . | 5 | .
Cc1ccc(CN2C(=O)N/C(=C\c3ccc(-c4ccc(C(=O)O)cc4C)o3)C2=O)cc1 | -56 | -5 | 78* | 1 | -10 | -12
COc1ccc(CN(C(=O)Cc2c[nH]c3ccccc23)C(C(=O)NC2CCCCC2)c2ccc(C)o2)cc1 (stereo not given) | . | -6 | -6 | -12 | 12 | 89*
c1ccc(CN2CCC(Nc3nc(-c4cccs4)nc4ccccc34)CC2)cc1 | -8 | -6 | -21 | 25 | . | 59*
O=C1O[C@@H](c2ccccc2)[C@@H](c2ccccc2)N2[C@@H](c3ccc(O)cc3)[C@]3(C(=O)Nc4ccccc43)[C@@H](C(=O)N3CCCCCCC3)[C@H]12 | 58* | . | . | . | -3 | .
